In the library only some 1.4% were active in any assay of this set; here they are far more common.
RecA intein inh = blocks M. tuberculosis RecA intein splicing. P9WHJ3. cell-free RecA intein splicing, fluorescence. inhibition, % (no concentration beside the values). actives 0.75% (n = 290,000). AID 2221; in the data active = inhibition above about 30%; inconclusive = no clear call, values can overlap the other calls;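 note: 0% = vehicle wells and 100% = reference inhibitor control wells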
Target sequence (P9WHJ3 whole entry, looked up): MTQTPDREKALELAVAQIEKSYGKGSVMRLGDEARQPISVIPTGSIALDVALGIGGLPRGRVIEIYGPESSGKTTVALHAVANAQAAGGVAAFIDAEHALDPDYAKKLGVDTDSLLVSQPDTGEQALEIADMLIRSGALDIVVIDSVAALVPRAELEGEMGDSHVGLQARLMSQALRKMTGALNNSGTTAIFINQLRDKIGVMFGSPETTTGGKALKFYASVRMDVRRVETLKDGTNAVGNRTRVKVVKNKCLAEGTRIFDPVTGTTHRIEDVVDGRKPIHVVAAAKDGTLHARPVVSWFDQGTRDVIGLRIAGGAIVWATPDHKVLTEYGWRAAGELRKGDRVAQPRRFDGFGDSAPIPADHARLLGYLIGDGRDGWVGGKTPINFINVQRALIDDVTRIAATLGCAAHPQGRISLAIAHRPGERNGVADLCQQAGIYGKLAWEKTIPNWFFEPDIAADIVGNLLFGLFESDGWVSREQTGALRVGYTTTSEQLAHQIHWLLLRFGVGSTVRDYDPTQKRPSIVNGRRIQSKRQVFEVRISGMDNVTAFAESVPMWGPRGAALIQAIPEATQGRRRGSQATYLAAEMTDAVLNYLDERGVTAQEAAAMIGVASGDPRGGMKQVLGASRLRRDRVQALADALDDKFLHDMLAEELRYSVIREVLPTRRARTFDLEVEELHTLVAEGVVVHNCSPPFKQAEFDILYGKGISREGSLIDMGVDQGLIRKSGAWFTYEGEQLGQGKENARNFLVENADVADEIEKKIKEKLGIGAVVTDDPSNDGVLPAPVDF
PrP 5UTR inh = suppresses PrP 5' UTR mRNA reporter expression; actives 0.35% (n = 340,000); cell-based PrP 5' UTR mRNA reporter, plate reader; inhibition, % (test concentration not listed); in the data active = inhibition above about 52%; note: 0 = median of the neutral control wells
PrPC surface inh = inhibitors of human cell surface prion protein PrPC. P04156. TR-FRET read-out. inhibition, % at 13.8 µM. actives 0.43% (n = 370,000). AID 720596; in the data active = inhibition above about 24%; note: 0% = median of the test wells and 100% = reference compound wells
3CLpro inhibitor = SARS-CoV 3CLpro protease inhibition; inhibition, % at 6 µM; AID 1706; recombinant SARS-CoV 3CLpro, quenched FRET peptide cleavage; actives 0.14% (n = 290,000); in the data active = inhibition above about 12%
Mtb hypoxia inh = Mtb hypoxia fluorescent reporter inhibition; M. tuberculosis hypoxia-regulated fluorescent reporter, fluorescence; fluorescence inhibition, % (test concentration not listed); actives 0.1% (n = 300,000); AID 1159583; in the data active = fluorescence inhibition mostly above about 23%, no sharp cut-off; inactive = mostly below about 17%
BJeLR viability = kills HRASV12-expressing BJeLR cells; inhibition, % (test concentration not listed); AID 1554; BJeLR (HRASV12) viability, CellTiter-Glo ATP luminescence, 48 h; actives 0.17% (n = 300,000); in the data active = inhibition above about 50%; inconclusive = no clear call, values can overlap the other calls
PrP UTR cherry = prion 5' UTR mRNA inhibition, cherry-pick retest. actives 48% (n = 1,100). shares compounds with PrP 5UTR inh. cell-based prion protein 5' UTR reporter, plate reader. inhibition, % at 2.5 µM; in the data active = inhibition above about 54%; inconclusive = no clear call, values can overlap the other calls
* marks the source's active call; other numbers are inactive results; ? = inconclusive; · = not tested or not shown.

SMILES	RecA intein inh	PrP 5UTR inh	PrPC surface inh	3CLpro inhibitor	Mtb hypoxia inh	BJeLR viability	PrP UTR cherry
CCN(CC)C(=O)CSc1nnc2nnc3cc(C)ccc3n12	-2	-19	-44	2	·	-8	·
COc1ccccc1OCCC(=O)OCC(=O)NCc1ccc(F)cc1	·	88*	4	·	22	·	10
Cc1cccc(C2C3C(=O)N(Cc4ccccc4)C(=O)C3[C@]3(Cc4ccc(Cl)cc4)C(=O)N(c4cccc(Cl)c4)C(=O)N23)c1 (stereo not given in full)	·	·	·	·	9	·	·
C[N+](C)(C)CCOP(=O)(O)OP(=O)([O-])OCC1OC(n2ccc(N)nc2=O)C(O)C1O (stereo not given)	·	·	·	·	9	·	·
Cc1ccccc1OCC(=O)Nc1cccc(C(=O)O)c1	-1	76*	0	-2	13	4	77*
COC(=O)c1nn(-c2ccc3c(c2)CCN3C(C)=O)cc1O	-2	82*	2	-2	5	27	81*
O=C(NN=Cc1coc2ccc(Cl)cc2c1=O)c1ccc(O)cc1	·	·	·	·	13	·	·
CCOc1ccc(NC(=O)Nc2cccc(C(=O)O)c2)cc1	·	88*	8	3	·	31	91*
Cc1cnc(NC(=O)COc2ccccc2Cl)s1	0	63*	-3	3	2	5	?
[O-]/C(=C(\C(=S)Nc1ccccc1F)[n+]1ccccc1)c1ccc(OC(F)F)cc1	1	-26	-5	5	10	4	·
CC(C)(C)c1ccc(-c2noc(CCC(=O)Nc3cccnc3)n2)cc1	0	65*	4	1	·	4	34
CN(C)C(=O)c1cc(C(=O)c2c(F)cccc2F)c[nH]1	-1	68*	-5	-1	-5	-3	-14
COc1cc2c(c(OC)c1OC)-c1ccc(OC)c(=O)cc1[C@@H](N(C)CC#CCO)CC2	2	80*	-8	-8	·	45	91*
S=c1[nH]nc(-c2ccccc2)o1	1	-4	8	-2	·	0	·
CCOc1ccc(OCc2cccc(C(=O)O)c2)cc1	1	93*	4	·	3	55*	95*
CCOC(=O)/C(C#N)=C/c1cccc(C)c1	-4	-24	2	0	8	-3	·
CSC1SCC2C(=O)N(C)C(C(C)C)C(=O)OCC(NC(=O)c3cnc4ccccc4n3)C(=O)NC(C)C(=O)N(C)C1C(=O)N(C)C(C(C)C)C(=O)OCC(NC(=O)c1cnc3ccccc3n1)C(=O)NC(C)C(=O)N2C (stereo not given)	·	92*	26*	·	·	·	93*
OC[C@@H]1CN(Cc2ccc(-c3ccccc3)cc2)C[C@H](n2cnc3c(NC4CC4)ncnc32)O1	·	·	5	·	·	·	·
Cc1nc(SCCOc2ccc(F)cc2)c2ccccc2n1	6	-13	-2	-5	3	-22	·
Cn1c(=O)oc2cc(S(=O)(=O)N3CCC(C(=O)N4CCN(c5ccccc5)CC4)CC3)ccc21	·	-26	5	-5	-1	·	·
Cc1cc2sc3ccc(C#CC4(O)CCCCC4)cc3c(=O)c2cc1C	-2	92*	2	·	-4	4	93*
CCOP(=O)(OCC)c1nc(-c2cccc3ccccc23)oc1N1CCCCC1	-57	72*	2	4	-1	2	1
O=C(C=Cc1ccco1)Nc1ccccc1N1CCCCC1	·	·	·	·	13	·	·
Cc1ccc(-n2c([S-])c(C(=O)Nc3ccc(OC(F)F)cc3)[n+]3ccc(C(=O)NCCO)cc23)cc1C	-4	78*	-11	0	-13	-1	0
CCOC(=O)C1C2COc3ccc(C)cc3C2N2C(=O)C(CO)NC(=O)[C@@]12C (stereo not given in full)	·	·	·	·	13	·	·
SMILES	RecA intein inh	PrP 5UTR inh	PrPC surface inh	3CLpro inhibitor	Mtb hypoxia inh	BJeLR viability	PrP UTR cherry
O=C(CSc1nnc(-c2ccc(Br)cc2)o1)Nc1cccc(C(=O)O)c1	2	71*	8	1	4	1	80*
O=C1C2C(c3ccc(Cl)cc3)N3C(=O)N(c4cccc(F)c4)C(=O)[C@@]3(Cc3ccccc3)C2C(=O)N1C1CCCCC1 (stereo not given in full)	·	·	·	·	13	·	·
O=C(NCc1ccc(Cl)cc1)c1ccc(CNc2c(N3CCOCC3)c(=O)c2=O)cc1	1	-8	-4	-1	-6	2	·
Cc1ccc(-c2ccc(C3C4C=CCC[C@@]4(C)C(=O)N3Cc3ccccc3)c(F)c2)cc1 (stereo not given in full)	·	·	·	·	4	·	·
CC(=O)NC(c1ccccc1)c1cc(Cl)c2cccnc2c1O (stereo not given)	4	19	22	6	7	27	·
CC(=O)c1sc2c(c1OC(=O)c1ccc(Cl)cc1)c(=O)n(-c1ccccc1)c(=S)n2-c1ccccc1	·	8	9	·	·	·	·
COc1ccc(-n2ncc3c(N4CCCCC4)ncnc32)cc1	3	86*	·	4	14	21	79*
Cc1ccc(NC(=O)c2sc3nc(C)nc(N4CCN(c5ccccn5)CC4)c3c2C)c(C)c1	8	-13	7	1	3	10	·
CC(=O)c1sc2c(c1OC(=O)c1ccc(Cl)cc1Cl)c(=O)n(-c1ccccc1)c(=S)n2-c1ccccc1	1	76*	20	2	8	40	62*
FC(F)c1nc2ccccc2[nH]1	-5	-32	7	0	-6	0	·
CCOC(=O)C1C2COc3ccccc3C2N2C(=O)c3cc(F)c(F)cc3NC(=O)[C@@]12C (stereo not given in full)	·	·	·	·	14	·	·
COC(=O)c1ccc(Oc2cc(C)nc(-n3nc(C)cc3C)n2)cc1	2	59*	12	1	5	42	89*
Cc1cc(C(=O)N2CC=C(c3ccccc3)CC2)c2ccccc2n1	2	52*	19	·	2	47	74*
CCCCCOC(=O)C1C2C=C[C@]3(CN(CCCOC)C(=O)C13)O2 (stereo not given in full)	·	·	·	·	8	·	·
COc1cc(C2c3cc4c(cc3OC(NNC(N)=O)C2C)OCO4)cc(OC)c1OC (stereo not given)	·	52*	11	·	·	·	87*
C=C(C=O)CC1CC(O)[C@]2(C)OC3CC4OC5C[C@]6(C)O[C@]7(C)CCC8OC9C[C@]%10(C)OC%11C(C)=CC(=O)OC%11CC%10OC9C[C@@H](C)C8OC7CC6O[C@]5(C)CC5OC5C4OC3CC2O1 (stereo not given in full)	2	85*	·	-2	·	38	98*
O=C(CC=NOCc1c(Cl)cccc1Cl)Oc1ccc(Cl)cc1Cl	·	·	·	·	15	·	·
COC(=O)c1ccc(Oc2nc(C)cc(Oc3ccccc3)n2)cc1	3	-27	7	4	7	-3	·
Oc1ccc(C=NNC(=S)Nc2cccnc2)c(O)c1	·	·	·	·	20	·	·
CC=C(C)C(=O)Nc1cccc(C2=NOC3(C2)CC(C(N)=O)N(C(=O)CC(c2ccccc2)c2ccccc2)C3)c1 (stereo not given)	·	·	·	·	1	·	·
NC(=NOC(=O)c1ccc([N+](=O)[O-])cc1)c1cccnc1	·	·	·	·	2	·	·
O=C1c2ccccc2-c2nnc(-c3ccc(F)cc3)cc21	·	7	-2	-2	5	4	·

Compound activity deposited in PubChem BioAssay by several laboratories.
